Assay: basal MM1S mitochondrial membrane potential changes, profiling panel, cell-based, JC-1 fluorescence, 24 h, 100 nL compound (AID 1170); further: test concentration not given here
Details: higher = more signal

Q: For `COCC(=C=CC[C@H](O)c1cccc(OCCO)c1)C[C@H](O)COCc1ccccc1`, which z-score is on record?
A: Its z-score is -0.701.

Q: Which z-score does the source give for `C=CCOC(=O)[C@H]1[C@@H]2C(=O)O[C@@H](c3ccccc3)[C@@H](c3ccccc3)N2[C@@H](c2ccc(OCCOC(=O)[C@H]3C[C@H]4C(=O)N[C@@H](CCCCNC(C)=O)C(=O)N4[C@H]3c3cccc(OCCO)c3)cc2)[C@]12C(=O)Nc1ccc(I)cc12` here?
A: Its z-score is -0.519.

Q: With `Cc1c(NC(=O)/C(C#N)=C/c2ccccc2Cl)c(=O)n(-c2ccccc2)n1C` as the compound, how does the z-score read?
A: The z-score was -1.04.

Q: For `C=C(C(=O)CC[C@@H](OC(=O)c1ccccc1-c1ccccc1C(=O)O)c1ccccc1OCCO)C(C)C`, which z-score is on record?
A: Its z-score is -0.281.

Q: For `COc1ccc([Si](C)(C)[C@@H]2[C@@H](CC(=O)N3Cc4ccccc4C[C@H]3CO)O[C@]3(C(=O)N(Cc4ccc(N5CCC5=O)cc4)c4ccccc43)[C@H]2C)cc1`, which z-score is on record?
A: The z-score was -0.502.

Q: Which z-score does the source give for `C=C[C@@H](OC)[C@H](OC(=O)Nc1ccc(OC)cc1)c1ccc(OC)c(O)c1` here?
A: Its z-score is 0.454.

Q: With `CCOC(=O)C1=CCC(c2ccco2)N(S(=O)(=O)c2ccc(C)cc2)C1` (centres undefined) as the compound, how does the z-score read?
A: Its z-score is -2.11.

Q: With `C=CCNC(=O)[C@H]1[C@@H]2C(=O)O[C@@H](c3ccccc3)[C@@H](c3ccccc3)N2[C@@H](c2ccc(OCCO)cc2)[C@]12C(=O)N(C(=O)OCCOC)c1ccc(C#Cc3ccc(OC)cc3)cc12` as the compound, how does the z-score read?
A: The z-score was -0.529.

Q: With `CN1C=C(C(=O)OCCS(C)(=O)=O)C(C(=O)OCCS(C)(=O)=O)=CC(c2ccc(CO)cc2)=CC1c1cccs1` (centres undefined) as the compound, how does the z-score read?
A: The z-score was 0.0752.

Q: For `COC(=O)C1N=C(c2ccc(OCCCO)cc2)N(c2ccccc2)O1` (centres undefined), which z-score is on record?
A: Its z-score is 0.042.

Q: With `CC(C)N1CC=CC23O[C@@H]4/C=C\CCCOC(=O)C4[C@H]2C(=O)N(CCCCCCO)[C@@H]3C1=O` (some centres undefined) as the compound, how does the z-score read?
A: Its z-score is 1.23.

Q: With `COc1cc(NN2C(C(O)C3CCCCC3)C=CC3C(=O)N(c4ccccc4)C(=O)C32)cc(OC)c1OC` (centres undefined) as the compound, how does the z-score read?
A: The z-score was 0.439.

Q: Which z-score does the source give for `O=C(NCC(O)CO)[C@@]1(CCS(=O)(=O)c2ccccc2)COC(c2ccc(OCCCO)cc2)=N1` (some centres undefined) here?
A: Its z-score is -0.815.

Q: Which z-score does the source give for `NCCCCCNC(=O)[C@@H]1C[C@@H]2C(=O)N3CCC[C@H]3C(=O)N2[C@@H]1c1ccc(O)cc1` here?
A: The z-score was 0.73.

Q: Which z-score does the source give for `CCCNC(=O)[C@@]1(Sc2ccc(C)cc2)CC(=O)N(C2CCCCC2)[C@@H]1c1ccc(CO)cc1I` here?
A: The z-score was -1.04.

Q: Which z-score does the source give for `COC(=O)C1=CC(CCCO)=CC(C)N(Cc2cccc(OC(F)(F)F)c2)C=C1C(=O)OC` (centres undefined) here?
A: The z-score was -0.645.

Q: With `C=CCC(OC(C)=O)[C@@H]1[C@@H](N(Cc2ccc(-c3ccccc3)cc2)C(=O)c2ccc(C)cc2)c2cc(OCCCO)ccc2N1C(=O)Cc1ccc2ccccc2c1` (some centres undefined) as the compound, how does the z-score read?
A: Its z-score is 1.14.

Q: For `CCCCCCCCCCC(O)C1C=CC2C(=O)N(c3ccccc3)C(=O)C2N1Nc1ccccc1F` (centres undefined), which z-score is on record?
A: The z-score was -0.193.

Q: Which z-score does the source give for `CCOC(=O)C[C@H]1[C@H](OC(=O)c2ccc(-c3ccccc3)cc2)[C@@H](NC(=O)Cc2ccc(OC)cc2)c2cc(OCCCO)ccc2N1C(=O)Cc1ccc(OC)cc1` here?
A: Its z-score is -0.128.

Q: With `Cc1ccccc1C(O)C1C=CC2C(=O)NC(=O)C2N1Nc1ccc(Cl)cc1Cl` (centres undefined) as the compound, how does the z-score read?
A: The z-score was 0.106.

Q: Which z-score does the source give for `COCCOC(=O)N1C(=O)[C@@]2(c3cc(C#CCC(C(=O)OC)C(=O)OC)ccc31)[C@H](c1ccc(OCCO)cc1)N1[C@H](c3ccccc3)[C@H](c3ccccc3)OC(=O)[C@H]1[C@@H]2C(=O)Nc1nc2ccccc2s1` here?
A: Its z-score is -1.29.

Q: With `O=C1C[C@@](C(=O)NCC(F)(F)F)(c2ccc([N+](=O)[O-])cc2)[C@@H](c2ccc(CO)cc2)N1CC12CC3CC(CC(C3)C1)C2` as the compound, how does the z-score read?
A: Its z-score is -0.0442.

Q: With `CCOC(=O)C[C@H]1[C@H](OC(=O)c2ccccc2-c2ccccc2)[C@@H](NC(=O)c2ccc3ccccc3n2)c2cc(OCCCO)ccc2N1C(=O)c1ccccc1` as the compound, how does the z-score read?
A: Its z-score is 0.625.

Q: For `COCCOC(=O)N1C(=O)[C@@]2(c3cc(C#CCNC(N)=O)ccc31)[C@H](c1ccc(O)cc1)N1[C@H](c3ccccc3)[C@H](c3ccccc3)OC(=O)[C@H]1[C@@H]2C(=O)N1CCN(c2ncccn2)CC1`, which z-score is on record?
A: Its z-score is -1.14.

Q: Which z-score does the source give for `C=CC[C@H](OC(=O)Nc1ccc(SC)cc1)c1ccc(OCCO)cc1` here?
A: The z-score was -0.227.

Q: With `C[C@]1(C(=O)O)c2ccccc2C(=O)N(Cc2ccc(OC(F)(F)F)cc2)[C@H]1c1ccc(CO)cc1` as the compound, how does the z-score read?
A: The z-score was 0.057.

Q: With `CN(C)CCCCCCNC(=O)[C@@H]1C[C@@H]2C(=O)N[C@@H](CCCCN)C(=O)N2[C@@H]1c1ccc(O)cc1` as the compound, how does the z-score read?
A: The z-score was -1.

Q: With `CC(C)C(=C=CC[C@@H](O)c1cccc(OCCO)c1)C[C@@H](O)c1ccccn1` as the compound, how does the z-score read?
A: The z-score was -0.753.

Q: With `CCOC(=O)C1=CC[C@@H](c2ccccc2)N(S(=O)(=O)c2ccc(C)cc2)[C@H]1c1cccc(OC)c1` as the compound, how does the z-score read?
A: Its z-score is -1.35.
